Source: PubChem BioAssay (NCATS)
Records with an inconclusive call do not appear. A call without a number means that no potency is given here. Active and inactive are the calls of the source. Calls follow the shape of the dose curve; as a rule, active = well fitted curve in the direction sought with a large enough effect; inconclusive = small, poorly fitted or top-dose-only effect, or another doubt; inactive = no such curve, though single readings can be large; an effect the other way counts as inactive or inconclusive. Where a SMILES comes first, the peptide text is derived from it.

Assays:
[1] = target: Calcium and integrin-binding protein 1 (Homo sapiens) (UniProt Q99828); test: Primary qHTS for Identification of Calcium Integrin Binding Protein 1 (CIB1) Competitor (AID 1508620);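 also: GST tagged CIB1 binding a fluorescein labelled alphaIIb integrin peptide tracer; top concentration of the series differs between compounds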
How it was run: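 Fluorescence polarization competition: GST-tagged CIB1 (1 uM final) preincubated with compound 15 min at room temperature, then FITC-labelled alphaIIb peptide (100 nM final) added. After 15 min at room temperature, polarization read at Ex 480/Em 540.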

[2] = Primary qHTS for inhibitors of nuclear receptor binding SET domain protein 2 (NSD2) in an isogenic RCH-ACV NSD2 p.E1099K mutant (9B) (AID 1645876); also: nearly all actives have a fitted effect of over 70% in size; also: potency is read from the fitted curve at half-maximal effect
[3] = Primary qHTS for inhibitors of nuclear receptor binding SET domain protein 2 (NSD2) in an RCH-ACV wild type WT cells (2C) (AID 1645877); also: nearly all actives have a fitted effect of over 70% in size; also: potency is read from the fitted curve at half-maximal effect

Chain of Calcium and integrin-binding protein 1 (Homo sapiens) (Q99828 whole entry, looked up): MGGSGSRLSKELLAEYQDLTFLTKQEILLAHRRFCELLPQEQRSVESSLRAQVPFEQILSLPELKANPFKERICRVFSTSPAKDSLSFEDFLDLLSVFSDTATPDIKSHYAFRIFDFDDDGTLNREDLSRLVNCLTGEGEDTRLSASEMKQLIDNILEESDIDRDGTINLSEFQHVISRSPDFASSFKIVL

SMILES: C/C(=C\CCC(C)C1CC(O)C2(C)C3CCC4C(C)(C)C(OC5OCC(O)C(O)C5O)CCC45CC35CC(O)C12C)C(=O)O (stereo unspecified)
- Potency [1]: inactive
- Potency [2]: inactive
- Potency [3]: inactive

SMILES: C/C(=C\CCC(C)(C)O)CCO[C@@H]1O[C@H](CO[C@@H]2O[C@@H](C)[C@H](O)[C@@H](O)[C@H]2O)[C@@H](O)[C@H](O)[C@H]1O
- Potency [1]: inactive
- Potency [2]: inactive
- Potency [3]: inactive

SMILES: C[C@]1(OC(=O)/C=C/c2ccc(O)cc2)C[C@@H](O)[C@]2(O)C=CO[C@@H](O[C@@H]3O[C@H](CO)[C@@H](O)[C@H](O)[C@H]3O)C12 (stereo partly specified)
- Potency [1]: inactive
- Potency [2]: inactive
- Potency [3]: inactive

SMILES: CC1CCC2(C(=O)O)CCC3(C)C(=CCC4C5(C)C[C@@H](O)[C@@H](O)C(C)(CO)C5CCC43C)C2C1(C)O (stereo partly specified)
- Potency [1]: inactive
- Potency [2]: 6.32 µM (active)
- Potency [3]: 3.17 µM (active)

SMILES: CC1(C)CC[C@]2(C(=O)O[C@@H]3O[C@H](CO[C@@H]4O[C@H](CO)[C@@H](O)[C@H](O)[C@H]4O)[C@@H](O)[C@H](O[C@@H]4O[C@H](CO)[C@@H](O)[C@H](O)[C@H]4O)[C@H]3O)CC[C@]3(C)C(=CCC4[C@@]5(C)CC[C@H](O[C@@H]6OC[C@@H](O)[C@H](O)[C@H]6O)[C@@](C)(C(=O)O)C5CC[C@]43C)[C@@H]2C1 (stereo partly specified)
- Potency [1]: inactive
- activity change, negative = viability loss [2]: 0.102% [at 9.23 µM] (inactive)
- outcome [3]: inactive [at 9.23 µM]

SMILES: C=C1C[C@]23C[C@H]1CC[C@H]2[C@]1(C)CC[C@H](O)[C@@](C)(C(=O)O)[C@H]1[C@@H]3C(=O)O
- Potency [1]: inactive
- Potency [2]: inactive
- Potency [3]: inactive

SMILES: C[C@@H]1CC[C@]2(C(=O)O)CC[C@]3(C)C(=CCC4[C@@]5(C)C[C@@H](O)[C@H](O)[C@@](C)(CO)C5CC[C@]43C)C2[C@H]1C (stereo partly specified)
- Potency [1]: inactive
- Potency [2]: inactive
- Potency [3]: inactive

SMILES: Cc1sc(C)c(C(=O)NC2(c3ccc(C(=O)O)cc3)CC2)c1Cc1ccc(C(F)(F)F)cc1
- Potency [1]: inactive
- Potency [2]: inactive
- Potency [3]: inactive

SMILES: CSCC[C@H](NC(=O)[C@H](CO)NC(=O)[C@H](CCC(=O)O)NC(C)=O)C(=O)N[C@H](C=O)CC(=O)O (Ac-ESMD-aldehyde)
- Potency [1]: inactive
- activity change, negative = viability loss [2]: -10.4% [at 9.23 µM] (inactive)
- activity change, negative = cell killing [3]: -15.7% [at 9.23 µM] (inactive)

SMILES: CC1(C)CC[C@]2(C(=O)O)CC[C@]3(C)C(=CCC4[C@@]5(C)CC[C@H](O[C@@H]6O[C@H](C(=O)O)[C@@H](O)[C@H](O)[C@H]6O)C(C)(C)C5CC[C@]43C)C2C1 (stereo partly specified)
- Potency [1]: inactive
- Potency [2]: inactive
- Potency [3]: inactive

SMILES: CC1(C)C(=O)CCC2(C)C1C(O)C=C1COC(=O)C12O (stereo unspecified)
- Potency [1]: inactive
- Potency [2]: inactive
- Potency [3]: inactive

SMILES: O=C(OCC1=C[C@@H](O)[C@@H]2C=CO[C@@H](O[C@@H]3O[C@H](CO)[C@@H](O)[C@H](O)[C@H]3O)[C@H]12)c1ccc(O)cc1
- Potency [1]: inactive
- Potency [2]: inactive
- Potency [3]: inactive

SMILES: COc1ccc(C2(O)c3c(ccc4c3OC(C)(CCC=C(C)C)C=C4)NC(=O)C2OC)cc1 (stereo unspecified)
- Potency [1]: inactive
- Potency [2]: inactive
- Potency [3]: inactive

SMILES: C[C@H]1[C@H](C)CC[C@]2(C(=O)O)CC[C@]3(C)C(=CCC4[C@@]5(C)C[C@@H](O)[C@H](O)C(C)(C)C5CC[C@]43C)[C@H]12 (stereo partly specified)
- Potency [1]: inactive
- Potency [2]: inactive
- Potency [3]: inactive

SMILES: COc1cc(/C=C/C(=O)O[C@H]2[C@H](O)[C@@H](CO)O[C@@]2(CO)O[C@H]2O[C@H](CO)[C@@H](O)[C@H](O)[C@H]2O)cc(OC)c1O
- Potency [1]: inactive
- Potency [2]: inactive
- Potency [3]: inactive

SMILES: C=CC(C)(C)C12Nc3c(ccc4c3OC(C)(C)C=C4)C1(O)CC1C(=O)N3CCCC3C(=O)N12 (stereo unspecified)
- Potency [1]: inactive
- Potency [2]: inactive
- Potency [3]: inactive

SMILES: COc1cc(O)cc(C)c1C(=O)OC1C(CO)OC(n2ccc(=O)[nH]c2=O)C1OC(C)=O (stereo unspecified)
- Potency [1]: inactive
- Potency [2]: inactive
- Potency [3]: inactive

SMILES: C[C@@H]1C[C@@H](O)[C@@]23CO[C@]2(CO)C[C@@H](O)CC3[C@@]12CC(c1ccoc1)OC2=O (stereo partly specified)
- Potency [1]: inactive
- Potency [2]: inactive
- Potency [3]: inactive

SMILES: CC(=O)/C=C/C1(O)C(C)(C)CC(O)CC1(C)O (stereo unspecified)
- Potency [1]: inactive
- Potency [2]: inactive
- Potency [3]: inactive

SMILES: C/C1=C\CC(C)(C)/C=C/C/C(C(=O)O)=C/CC1
- Potency [1]: inactive
- Potency [2]: inactive
- Potency [3]: inactive

SMILES: OC[C@H]1O[C@@H](O[C@H]2[C@H](O)[C@@H](CO)O[C@@H](OCc3ccccc3)[C@@H]2O[C@@H]2OC[C@](O)(CO)[C@H]2O)[C@H](O)[C@@H](O)[C@@H]1O
- Potency [1]: inactive
- Potency [2]: inactive
- Potency [3]: inactive

SMILES: OC[C@H]1O[C@@H](OCCc2ccccc2)[C@H](O)[C@@H](O)[C@@H]1O
- Potency [1]: inactive
- Potency [2]: inactive
- Potency [3]: inactive
